Test results: paper PMC7862700, “An all-to-all approach to the identification of sequence-specific readers for epigenetic DNA modifications on cytosine”

Tests used:
Test in all cases: DAPPL (digital affinity profiling via proximity ligation, sequencing); 10 mM Tris-HCl pH 7.5, 50 mM NaCl, 1 mM DTT, 4% glycerol, room temperature, 30 min; GST-TFs on glutathione beads, 16-mer random dsDNA library, 0.1% formaldehyde crosslink after washing; high values mean tight binding
Conditions in all cases: protein: recombinant; tags: N-terminal GST; dsDNA, one strand shown
FEV = target: T1, FEV (Homo sapiens, UniProt Q99581 1-238)
T1 sequence: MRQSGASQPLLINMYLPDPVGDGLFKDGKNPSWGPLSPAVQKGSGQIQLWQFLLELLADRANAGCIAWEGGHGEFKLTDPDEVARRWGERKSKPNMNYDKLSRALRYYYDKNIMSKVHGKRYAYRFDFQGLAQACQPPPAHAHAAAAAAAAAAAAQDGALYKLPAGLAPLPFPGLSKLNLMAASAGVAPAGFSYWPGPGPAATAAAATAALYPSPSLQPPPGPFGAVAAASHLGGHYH
Summary of the method: (§1)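 GST fusions of human transcription factors were expressed in yeast and captured with glutathione beads. Once given DNA barcodes and pooled alongside a tag-only sample, they were incubated for 30 min at room temperature with 200 nmole of a random double-stranded 16-mer DNA library in Tris/NaCl/DTT/glycerol buffer, then washed, crosslinked (0.1% formaldehyde), proximity-ligated, PCR-amplified and sequenced on an Illumina NextSeq500. The binding signal of each hexamer is its read frequency for a factor divided by its frequency for the tag-only sample.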

ETV5 = ETV5 (Homo sapiens, UniProt P41161 1-510)
Summary of the method: as §1

SPIC = target: T2, SPIC (Homo sapiens, UniProt Q8N5J4 1-248)
T2 sequence: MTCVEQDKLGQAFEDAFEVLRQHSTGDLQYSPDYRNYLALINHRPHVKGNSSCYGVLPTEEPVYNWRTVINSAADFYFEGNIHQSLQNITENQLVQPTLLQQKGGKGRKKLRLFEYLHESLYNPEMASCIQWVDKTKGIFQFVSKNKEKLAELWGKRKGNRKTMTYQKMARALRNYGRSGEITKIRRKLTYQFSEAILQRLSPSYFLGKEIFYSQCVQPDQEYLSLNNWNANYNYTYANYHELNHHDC
Summary of the method: as §1

ELF4 = ELF4 (Homo sapiens, UniProt Q99607 1-663)
Summary of the method: as §1

ELK4 = target: T3, ELK4 (Homo sapiens, UniProt P28324-2 1-405)
T3 sequence: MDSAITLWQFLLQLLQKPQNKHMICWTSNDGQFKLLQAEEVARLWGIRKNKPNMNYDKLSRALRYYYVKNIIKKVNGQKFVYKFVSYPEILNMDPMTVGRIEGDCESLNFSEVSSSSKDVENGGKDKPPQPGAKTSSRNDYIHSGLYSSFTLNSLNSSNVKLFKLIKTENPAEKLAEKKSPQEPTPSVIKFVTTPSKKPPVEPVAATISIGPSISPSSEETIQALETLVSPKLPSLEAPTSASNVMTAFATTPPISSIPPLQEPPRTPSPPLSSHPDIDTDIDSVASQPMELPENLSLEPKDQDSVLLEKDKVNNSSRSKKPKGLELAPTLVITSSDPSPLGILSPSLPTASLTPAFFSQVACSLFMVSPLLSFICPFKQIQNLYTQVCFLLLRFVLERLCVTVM
Summary of the method: as §1

ETV2 = target: T4, ETV2 (Homo sapiens, UniProt O00321 1-342)
T4 sequence: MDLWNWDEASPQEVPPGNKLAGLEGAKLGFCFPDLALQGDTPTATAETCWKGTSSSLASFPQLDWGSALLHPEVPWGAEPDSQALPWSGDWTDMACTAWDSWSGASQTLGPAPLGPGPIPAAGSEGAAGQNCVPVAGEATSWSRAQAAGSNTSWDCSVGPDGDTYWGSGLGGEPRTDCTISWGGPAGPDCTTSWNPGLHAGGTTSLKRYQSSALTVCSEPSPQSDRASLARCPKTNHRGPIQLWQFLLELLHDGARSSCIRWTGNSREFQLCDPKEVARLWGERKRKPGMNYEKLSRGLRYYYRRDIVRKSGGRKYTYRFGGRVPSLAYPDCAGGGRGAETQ
Summary of the method: as §1

ELF3 = target: T5, ELF3 (Homo sapiens, UniProt P78545 1-371)
T5 sequence: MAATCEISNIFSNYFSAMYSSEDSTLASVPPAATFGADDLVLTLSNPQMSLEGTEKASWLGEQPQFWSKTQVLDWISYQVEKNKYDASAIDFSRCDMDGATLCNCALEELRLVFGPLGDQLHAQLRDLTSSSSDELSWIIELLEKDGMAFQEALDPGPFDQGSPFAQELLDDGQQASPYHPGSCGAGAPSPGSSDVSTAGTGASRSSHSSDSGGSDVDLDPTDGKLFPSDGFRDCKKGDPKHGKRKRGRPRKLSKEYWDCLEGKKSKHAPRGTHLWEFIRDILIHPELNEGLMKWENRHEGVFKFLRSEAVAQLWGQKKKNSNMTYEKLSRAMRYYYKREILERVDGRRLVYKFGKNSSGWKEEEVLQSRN
Summary of the method: as §1

ETV1 = ETV1 (Homo sapiens, UniProt P50549 1-477)
Summary of the method: as §1

ERF = target: T6, ERF (Homo sapiens, UniProt P50548 1-548)
T6 sequence: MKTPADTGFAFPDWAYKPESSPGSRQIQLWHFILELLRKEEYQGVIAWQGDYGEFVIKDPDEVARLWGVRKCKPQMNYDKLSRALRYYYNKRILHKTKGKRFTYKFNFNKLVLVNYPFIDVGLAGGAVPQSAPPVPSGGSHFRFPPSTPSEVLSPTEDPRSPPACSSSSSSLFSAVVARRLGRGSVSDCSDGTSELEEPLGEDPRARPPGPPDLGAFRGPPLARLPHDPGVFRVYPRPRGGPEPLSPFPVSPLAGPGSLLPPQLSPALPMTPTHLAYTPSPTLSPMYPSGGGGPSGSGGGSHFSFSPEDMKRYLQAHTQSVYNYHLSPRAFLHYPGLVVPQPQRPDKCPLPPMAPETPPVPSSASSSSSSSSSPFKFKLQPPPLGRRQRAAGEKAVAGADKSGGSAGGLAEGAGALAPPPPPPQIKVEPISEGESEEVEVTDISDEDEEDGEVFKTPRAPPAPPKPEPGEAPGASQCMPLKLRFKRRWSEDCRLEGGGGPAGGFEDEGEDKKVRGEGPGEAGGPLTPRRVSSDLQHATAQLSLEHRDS
Summary of the method: as §1

ETV3L = target: T7, ETV3L (Homo sapiens, UniProt Q6ZN32 1-361)
T7 sequence: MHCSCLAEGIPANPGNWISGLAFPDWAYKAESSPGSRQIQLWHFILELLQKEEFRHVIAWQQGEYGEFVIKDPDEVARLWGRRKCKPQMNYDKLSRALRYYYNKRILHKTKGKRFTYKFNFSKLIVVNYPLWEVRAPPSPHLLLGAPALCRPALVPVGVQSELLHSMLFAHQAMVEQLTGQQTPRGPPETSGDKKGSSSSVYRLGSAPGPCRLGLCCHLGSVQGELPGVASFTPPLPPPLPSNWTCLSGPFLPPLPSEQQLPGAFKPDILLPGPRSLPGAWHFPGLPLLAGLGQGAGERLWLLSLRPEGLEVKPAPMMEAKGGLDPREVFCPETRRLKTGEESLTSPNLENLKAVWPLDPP
Summary of the method: as §1

ETS2 = target: T8, ETS2 (Homo sapiens, UniProt P15036 1-469)
T8 sequence: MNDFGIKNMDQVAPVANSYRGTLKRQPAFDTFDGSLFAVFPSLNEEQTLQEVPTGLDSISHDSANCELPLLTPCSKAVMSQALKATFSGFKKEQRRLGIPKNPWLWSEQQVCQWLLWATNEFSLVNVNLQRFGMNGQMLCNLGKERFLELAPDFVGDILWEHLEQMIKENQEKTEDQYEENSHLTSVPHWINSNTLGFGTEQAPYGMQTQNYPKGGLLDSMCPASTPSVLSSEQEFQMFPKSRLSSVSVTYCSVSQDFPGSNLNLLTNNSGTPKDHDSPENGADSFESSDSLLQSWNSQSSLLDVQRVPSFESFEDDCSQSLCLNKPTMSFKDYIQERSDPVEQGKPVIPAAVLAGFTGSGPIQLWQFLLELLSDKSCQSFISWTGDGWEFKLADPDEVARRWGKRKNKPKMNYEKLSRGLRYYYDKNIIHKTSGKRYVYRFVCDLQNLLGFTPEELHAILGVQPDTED
Summary of the method: as §1

SPDEF = target: T9, SPDEF (Homo sapiens, UniProt O95238 1-335)
T9 sequence: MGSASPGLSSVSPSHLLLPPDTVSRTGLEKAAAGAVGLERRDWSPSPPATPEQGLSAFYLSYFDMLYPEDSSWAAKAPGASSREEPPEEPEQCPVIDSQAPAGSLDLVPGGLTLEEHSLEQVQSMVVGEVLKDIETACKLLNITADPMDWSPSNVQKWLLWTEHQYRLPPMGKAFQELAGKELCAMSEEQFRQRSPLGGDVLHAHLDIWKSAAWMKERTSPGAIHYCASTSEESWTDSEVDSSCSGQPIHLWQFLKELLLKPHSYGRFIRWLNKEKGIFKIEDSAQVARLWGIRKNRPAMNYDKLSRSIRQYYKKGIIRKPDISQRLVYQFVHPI
Summary of the method: as §1

ETV7 = target: T10, ETV7 (Homo sapiens, UniProt Q9Y603 1-341)
T10 sequence: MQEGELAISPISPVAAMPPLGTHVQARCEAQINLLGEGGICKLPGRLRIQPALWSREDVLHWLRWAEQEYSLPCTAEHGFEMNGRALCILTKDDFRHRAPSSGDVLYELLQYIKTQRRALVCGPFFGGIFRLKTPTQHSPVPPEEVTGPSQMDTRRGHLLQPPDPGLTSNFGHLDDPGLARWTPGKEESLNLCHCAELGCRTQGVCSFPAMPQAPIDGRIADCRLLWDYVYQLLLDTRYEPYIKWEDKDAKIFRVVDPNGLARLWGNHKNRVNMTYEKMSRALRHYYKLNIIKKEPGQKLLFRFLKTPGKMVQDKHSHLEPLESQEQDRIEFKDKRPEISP
Summary of the method: as §1

ELF5 = target: T11, ELF5 (Homo sapiens, UniProt Q9UKW6-2 1-255)
T11 sequence: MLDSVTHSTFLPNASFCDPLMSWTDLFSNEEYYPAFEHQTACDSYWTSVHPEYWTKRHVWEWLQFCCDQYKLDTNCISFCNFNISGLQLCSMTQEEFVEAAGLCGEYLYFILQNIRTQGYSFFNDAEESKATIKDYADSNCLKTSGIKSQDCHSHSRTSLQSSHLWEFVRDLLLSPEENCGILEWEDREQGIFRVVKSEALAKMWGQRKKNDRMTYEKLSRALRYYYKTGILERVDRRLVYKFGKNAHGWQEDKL
Summary of the method: as §1

ETV3 = target: T12, ETV3 (Homo sapiens, UniProt P41162-2 1-143)
T12 sequence: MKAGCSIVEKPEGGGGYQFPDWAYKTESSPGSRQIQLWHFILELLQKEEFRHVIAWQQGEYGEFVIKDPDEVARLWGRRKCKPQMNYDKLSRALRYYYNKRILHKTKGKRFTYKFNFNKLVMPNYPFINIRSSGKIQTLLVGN
Summary of the method: as §1

ETV6 = ETV6 (Homo sapiens, UniProt P41212 1-452)
Summary of the method: as §1

Sequence of ELF4 (Q99607 whole entry): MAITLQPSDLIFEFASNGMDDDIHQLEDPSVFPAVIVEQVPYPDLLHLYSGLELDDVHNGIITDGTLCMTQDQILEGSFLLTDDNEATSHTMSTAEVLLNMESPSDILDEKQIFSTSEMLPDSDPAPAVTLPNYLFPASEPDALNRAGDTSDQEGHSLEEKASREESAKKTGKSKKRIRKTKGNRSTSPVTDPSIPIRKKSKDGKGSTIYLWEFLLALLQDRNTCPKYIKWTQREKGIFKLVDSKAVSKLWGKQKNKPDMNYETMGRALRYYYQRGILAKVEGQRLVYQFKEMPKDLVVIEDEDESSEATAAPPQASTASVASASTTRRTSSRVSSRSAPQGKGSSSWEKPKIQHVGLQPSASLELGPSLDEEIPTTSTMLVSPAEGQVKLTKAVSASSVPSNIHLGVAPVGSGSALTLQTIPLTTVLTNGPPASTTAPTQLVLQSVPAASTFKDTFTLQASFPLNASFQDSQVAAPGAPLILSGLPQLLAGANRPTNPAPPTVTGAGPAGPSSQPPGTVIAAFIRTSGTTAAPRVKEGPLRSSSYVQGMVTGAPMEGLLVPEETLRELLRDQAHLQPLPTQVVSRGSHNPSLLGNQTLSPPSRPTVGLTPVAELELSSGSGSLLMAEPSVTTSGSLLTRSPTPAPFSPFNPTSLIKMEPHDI
Sequence of ETV6 (P41212 whole entry): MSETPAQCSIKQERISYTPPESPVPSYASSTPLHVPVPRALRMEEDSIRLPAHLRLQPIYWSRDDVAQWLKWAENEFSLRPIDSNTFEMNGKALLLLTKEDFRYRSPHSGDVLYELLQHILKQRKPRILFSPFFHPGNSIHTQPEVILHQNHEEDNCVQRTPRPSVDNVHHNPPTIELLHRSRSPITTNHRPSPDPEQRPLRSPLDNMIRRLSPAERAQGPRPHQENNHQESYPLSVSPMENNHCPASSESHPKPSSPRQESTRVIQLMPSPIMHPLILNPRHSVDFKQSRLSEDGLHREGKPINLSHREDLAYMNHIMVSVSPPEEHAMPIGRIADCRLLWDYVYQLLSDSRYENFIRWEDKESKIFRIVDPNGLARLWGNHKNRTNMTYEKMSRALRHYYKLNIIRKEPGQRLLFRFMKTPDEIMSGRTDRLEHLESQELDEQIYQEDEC
Sequence of ETV1 (P50549 whole entry): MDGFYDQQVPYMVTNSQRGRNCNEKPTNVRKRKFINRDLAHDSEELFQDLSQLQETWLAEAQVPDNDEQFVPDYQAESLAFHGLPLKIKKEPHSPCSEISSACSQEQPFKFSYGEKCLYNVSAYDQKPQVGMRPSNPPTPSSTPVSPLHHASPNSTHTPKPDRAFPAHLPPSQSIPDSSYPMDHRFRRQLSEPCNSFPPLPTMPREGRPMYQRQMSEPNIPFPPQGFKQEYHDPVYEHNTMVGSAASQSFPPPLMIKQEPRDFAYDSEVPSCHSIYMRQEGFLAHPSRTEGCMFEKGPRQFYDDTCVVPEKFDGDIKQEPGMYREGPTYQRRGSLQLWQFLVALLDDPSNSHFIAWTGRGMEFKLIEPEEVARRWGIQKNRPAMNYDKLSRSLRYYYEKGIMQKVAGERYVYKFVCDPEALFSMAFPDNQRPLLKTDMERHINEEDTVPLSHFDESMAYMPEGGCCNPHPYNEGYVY
Sequence of ETV5 (P41161 whole entry): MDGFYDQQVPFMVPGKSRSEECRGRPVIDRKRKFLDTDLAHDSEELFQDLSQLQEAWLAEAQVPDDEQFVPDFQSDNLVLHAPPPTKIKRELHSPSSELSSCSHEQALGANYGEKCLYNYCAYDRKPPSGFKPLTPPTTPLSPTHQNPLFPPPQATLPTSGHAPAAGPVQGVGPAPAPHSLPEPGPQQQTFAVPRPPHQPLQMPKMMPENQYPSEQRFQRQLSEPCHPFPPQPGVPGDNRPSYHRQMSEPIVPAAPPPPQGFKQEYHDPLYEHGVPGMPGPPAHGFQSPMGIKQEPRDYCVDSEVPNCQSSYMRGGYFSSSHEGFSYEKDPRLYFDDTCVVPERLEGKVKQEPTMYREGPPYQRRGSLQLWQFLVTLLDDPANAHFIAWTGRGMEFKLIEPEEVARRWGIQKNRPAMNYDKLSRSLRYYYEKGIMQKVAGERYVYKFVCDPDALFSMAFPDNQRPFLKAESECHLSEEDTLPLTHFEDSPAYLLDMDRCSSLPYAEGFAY

Sequence	binding signal (FEV)	binding signal (ETV5)	binding signal (SPIC)	binding signal (ELF4)	binding signal (ELK4)	binding signal (ETV2)	binding signal (ELF3)	binding signal (ETV1)	binding signal (ERF)	binding signal (ETV3L)	binding signal (ETS2)	binding signal (SPDEF)	binding signal (ETV7)	binding signal (ELF5)	binding signal (ETV3)	binding signal (ETV6)
CACAAC	1.31 fold enrichment (6-mer frequency, TF over GST control)	1.24 fold enrichment (6-mer frequency, TF over GST control)	1.25 fold enrichment (6-mer frequency, TF over GST control)	1.23 fold enrichment (6-mer frequency, TF over GST control)	1.25 fold enrichment (6-mer frequency, TF over GST control)	1.19 fold enrichment (6-mer frequency, TF over GST control)	1.3 fold enrichment (6-mer frequency, TF over GST control)	1.2 fold enrichment (6-mer frequency, TF over GST control)	1.36 fold enrichment (6-mer frequency, TF over GST control)	1.29 fold enrichment (6-mer frequency, TF over GST control)	1.25 fold enrichment (6-mer frequency, TF over GST control)	1.25 fold enrichment (6-mer frequency, TF over GST control)	1.13 fold enrichment (6-mer frequency, TF over GST control)	1.28 fold enrichment (6-mer frequency, TF over GST control)	1.22 fold enrichment (6-mer frequency, TF over GST control)	1.24 fold enrichment (6-mer frequency, TF over GST control)
ACGCTG	1.09 fold enrichment (6-mer frequency, TF over GST control)	1.08 fold enrichment (6-mer frequency, TF over GST control)	1.15 fold enrichment (6-mer frequency, TF over GST control)	1.17 fold enrichment (6-mer frequency, TF over GST control)	1.21 fold enrichment (6-mer frequency, TF over GST control)	1.05 fold enrichment (6-mer frequency, TF over GST control)	1.05 fold enrichment (6-mer frequency, TF over GST control)	1.12 fold enrichment (6-mer frequency, TF over GST control)	1.21 fold enrichment (6-mer frequency, TF over GST control)	1.15 fold enrichment (6-mer frequency, TF over GST control)	1.06 fold enrichment (6-mer frequency, TF over GST control)	1.24 fold enrichment (6-mer frequency, TF over GST control)	1.16 fold enrichment (6-mer frequency, TF over GST control)	1.09 fold enrichment (6-mer frequency, TF over GST control)	1.26 fold enrichment (6-mer frequency, TF over GST control)	1.09 fold enrichment (6-mer frequency, TF over GST control)
CCTGTG	1.11 fold enrichment (6-mer frequency, TF over GST control)	1.07 fold enrichment (6-mer frequency, TF over GST control)	1.32 fold enrichment (6-mer frequency, TF over GST control)	1.11 fold enrichment (6-mer frequency, TF over GST control)	1.22 fold enrichment (6-mer frequency, TF over GST control)	1.11 fold enrichment (6-mer frequency, TF over GST control)	1 fold enrichment (6-mer frequency, TF over GST control)	1.12 fold enrichment (6-mer frequency, TF over GST control)	1.08 fold enrichment (6-mer frequency, TF over GST control)	1.02 fold enrichment (6-mer frequency, TF over GST control)	1.03 fold enrichment (6-mer frequency, TF over GST control)	1.02 fold enrichment (6-mer frequency, TF over GST control)	1.07 fold enrichment (6-mer frequency, TF over GST control)	1.06 fold enrichment (6-mer frequency, TF over GST control)	1.07 fold enrichment (6-mer frequency, TF over GST control)	1.06 fold enrichment (6-mer frequency, TF over GST control)
